In all, about 69,000 compounds went through this assay and about 8,600 (12%) showed an effect of 50% or more. The entries come from a sample that favours strong results as a whole.

The test has as its system Plasmodium berghei. Nature of the test: Screen against P. berghei liver stage (PbLuc), transformed with Luciferase, at 10uM. It counts as functional, HepG2. As to conditions: tested at 10 uM.
In the case of `Cn1nc(C2CNCCO2)cc1CCOc1cccc(C(F)(F)F)c1` (centres undefined), the INHIBITION stood at 37.8%.
The result for `O=C(O)CCn1nc(C(F)(F)F)c(Cl)c1C1CC1` reads 31.7%; that for `COc1ccc(CCC(=O)Nc2ccc3ncn(C)c(=O)c3c2)cc1`, 22.3%.
For `CS(=O)(=O)N1CCC(Cc2cnc(Br)cn2)C1` (centres undefined) the value was -29.9%; for `CCCN1CCC(c2nc3ccc(C)cn3n2)CC1`, 29.4%.
For `CCC(=O)c1ccc(OCC(=O)NC(C)Cc2cc(C)n[nH]2)cc1` (centres undefined) the value was 27.6%; for `CCC=C(C)C(=O)N1CSCC1C(=O)N(C)CCc1ccncc1` (centres undefined), -16.7%; for `CNC(=O)c1sc2ccccc2c1CC1CCCCN1Cc1ncc[nH]1` (centres undefined), 42.2%.
Take `CN(CC(F)(F)F)C(=O)CNC(=O)N1CCC(N2CCCC2)C1` (centres undefined): the INHIBITION is on record as 30.9%.
Turning to `Cc1csc2ncc(-c3ccnc(N4CCC[C@H](C(N)=O)C4)n3)c(=O)n12`, the INHIBITION worked out at 64.9%.
For `O=C(Cc1ccc2c(c1)CCO2)N1CCCC1Cn1cccn1` (centres undefined) the value was 31.6%.
The result for `Fc1ccc(C2(CNC3=NCCN3)CCCC2)cc1` reads 27.6%; that for `CN1CC[C@]2(CN(CC3CC3)C[C@H]2c2ccccc2)C1=O`, 52.4%.
The result for `O=C1CCCCN1CSc1nnnn1-c1ccc(Cl)cc1` reads 30.4%; that for `CC(=O)N1CCCN(C(=O)NCCCn2cncn2)CC1`, -10.895%; that for `COCCOc1ccnc(-c2noc([C@@H]3CCCN3CC(C)(C)C)n2)c1`, 53.2%.
Take `CCNC(=O)[C@@H]1C[C@@H](N)CN1C(=O)C1(c2ccc(OC)cc2)CCCC1`: the INHIBITION came to 9.55%.
`COc1cc(OC)c(C2SCC(=O)Nc3n[nH]cc32)cc1OC` (centres undefined): the INHIBITION was 26.8%.
For `CN(c1nccc(-c2cnc3sc(Cl)cn3c2=O)n1)C1CCCCC1` the value was 38.2%; for `CCN1Cc2c(C(=O)NC(C)C(C)C)ncn2-c2ccccc2S1(=O)=O` (centres undefined), 29.9%.
For `Cc1cc(CN[C@@H](Cc2ccccc2)C(N)=O)c(C)s1` the value was 53.3%; for `CCOc1ccnc(N2CCN(C(=O)c3cnc[nH]3)CC2)n1`, 31.8%; for `Fc1ccccc1-c1nc(CNCCn2cccn2)cs1`, -58.7%.
For `CC(NCc1cnn(C)c1)c1ccc(OCc2nccn2C)cc1` (centres undefined) the value was 49.5%.
As to `CCc1cc(CN(C)C(=O)c2cc(=O)[nH]c(=O)[nH]2)on1`, the INHIBITION is reported as -34.8%.
For `Cc1cccnc1[C@]1(O)CC[C@H]2CN(Cc3cccc(Cl)c3Cl)C[C@H]21` the value was 15.9%; for `CN(CC(=O)N1CCc2[nH]c3ccc(F)cc3c2C1)CC1OCCO1`, 22.9%; for `CN(C)C(=O)CN1C[C@H]2CC[C@@H](C1)N(C(=O)CCCn1cncn1)C2`, 8.07%.
The result for `CCOCC1CN(c2ccncn2)Cc2cnn(CC)c21` (centres undefined) reads 5.67%.
Consider `COc1ccc(CNCc2ccnc(N3CCOCC3)c2)cc1OC`, for which the INHIBITION is reported as 27.1%.
For `Cc1cc(N2CCC(O)(C(=O)O)CC2)nc2ccccc12` the value was 32.2%.
For the molecule `CC(C)NC(=O)Nc1ccc(CS(=O)(=O)C(C)(C)C)cc1`, the INHIBITION was -8.69%.
Take `CC(C)NC(=O)CC(C)NCc1ccc(F)cc1Cl` (centres undefined): the INHIBITION turned out to be 53.6%.
The result for `CCOCc1cnc2n1CCN(Cc1nc(C)cs1)C2C` (centres undefined) reads 41%; that for `CCC(C)N(Cc1cccnc1)C(=O)c1ccc(NS(=O)(=O)CC)cc1` (centres undefined), 18.8%.
As to `CN1C[C@H](NC(=O)c2cscn2)[C@@H]2OCCC[C@@H]21`, the INHIBITION is given as 35.8%.
For `CCn1cc(CN(C)S(=O)(=O)c2ccc(C)c(C)c2)cn1` the value was 10.1%; for `c1cncc(CN2CCc3c(CNc4nccs4)n[nH]c3C2)c1`, 33%; for `COc1ccccc1C(=O)N(C)Cc1nnc2ccccn12`, -81.1%.
Consider `CC(C)N(Cc1cccc(Cl)c1)Cc1nc2c(cnn2C)c(=O)[nH]1`, for which the INHIBITION is recorded as 15.6%.
Turning to `CC(CNCc1ccncc1)Oc1ccccn1` (centres undefined), the INHIBITION was determined as -52.1%.
For `O=C(NCC1CCN(CCc2ccccc2)C1)c1cc(Cl)c[nH]1` (centres undefined) the value was 72.3%; for `CCN1C[C@@H]2C[C@H](C(=O)NCc3cccnc3)[C@H](C1)O2`, 50%.
On to `CCOc1ccc(Cl)cc1C1CCCN1` (centres undefined), for which the INHIBITION was determined as 18.2%.
For `CCCN1CCN(C(=O)c2cc3ccccc3cn2)[C@H]2CS(=O)(=O)C[C@H]21` the value was 43.9%; for `O=C1C[C@@H]2CC[C@H](CN1)N2C(=O)CCc1ccsc1`, 36.7%.
The result for `Cc1ccc(CCC(=O)N2CCC(Nc3cccnn3)CC2)cc1` reads 52.5%; that for `CN1CCN(Cc2cccnc2)C(=O)C12CCN(CC1CCOC1)CC2` (centres undefined), 29.4%; that for `CC(C)n1nccc1NC(=O)CN1CCc2sccc2C1`, 49.3%.
The result for `CCOC(=O)Cn1cnc2nc3n(c2c1=O)CCC3` reads 81.2%; that for `Cc1n[nH]c(CCC(=O)N2CCOC(Cc3ccccc3)C2)c1C` (centres undefined), 7.19%.
Turning to `Cc1cc(CN2CCc3c(CNc4ncccn4)cncc3C2)oc1C`, the INHIBITION worked out at 67.2%.
For `CN(Cc1ccsc1)C(=O)CS(=O)(=O)Cc1ccc(Cl)c(Cl)c1` the value was 9.32%; for `CN(C)C(=O)[C@H]1C[C@H]2CN(S(=O)(=O)Cc3ccccc3)C[C@@H]1O2`, 19.9%.
For `FC(F)CN1CCC(NCCc2ccc(-n3cccn3)cc2)CC1` the value was 6.83%.
The result for `CCC(CCNC(=O)c1cc(C2CC2)nc2c1cnn2C)n1cccn1` (centres undefined) reads 9.55%; that for `Cc1ccc2cc(CNCCCN3CCOCC3)c(=O)[nH]c2c1C`, -5.71%; that for `COc1cc(CNc2cc(-c3nncn3C)ccn2)cc(OC)c1OC`, 53.4%.
With `CC(C)N(C)Cc1cncc2c1CCN(CC(=O)N(C)C)C2`, the INHIBITION turned out to be 12.2%.
For `COc1ccc(-c2cc3nc(CCNC(=O)C4CC4)nn3cn2)cc1` the value was 8.915%; for `O=C1OCCN1c1cccc(CNS(=O)(=O)Cc2ccc(F)cc2)c1`, 18.9%.
In the case of `CCc1nnsc1C(=O)N1CCOC(c2nc(C(C)C)n[nH]2)C1` (centres undefined), the INHIBITION is -2.61%.
The result for `CN(Cc1ccsc1)C(=O)c1ccc(S(=O)(=O)NC(C)(C)C)cc1` reads -61.4%; that for `COc1ccc(CN2C[C@H]3CCC[C@@H](CN(C)C4CC4)[C@H]3C2)cn1`, -15.3%; that for `O=C(Cc1ccc(F)cc1)NCCNCc1cccc(O)c1`, 5.9%.
The result for `Cc1noc(C)c1-c1nc(C2CCCN(CCC(N)=O)C2)ccc1CO` (centres undefined) reads -19%; that for `COCCN1CC[C@@H]2O[C@H](COCc3csc(C)n3)CC[C@@H]21`, 3.11%; that for `CCc1nnc2n1CCN(CC(O)CN1CCC(C)CC1)C2` (centres undefined), 30.3%.
The result for `COc1cccc(CN2CCCCC2Cn2nc(C)nc2C)c1` (centres undefined) reads -59.4%; that for `Cc1n[nH]c2c1C(c1ccncc1)SCC(=O)N2` (centres undefined), 23.5%; that for `CCCC(=O)N1CCC(c2cc[nH]n2)C1` (centres undefined), 17.4%.
Turning to `CCN(CC)c1ccc(C2c3c(n[nH]c3C)N=C3COC(=O)C32)cc1` (centres undefined), the INHIBITION was 68.1%.
As to `NC(=O)c1cccc(CN2CCOC(Cn3cccn3)C2)c1` (centres undefined), the INHIBITION is given as 30.2%.
For `O=C(COc1ccc(Cl)cc1)N1CCOCC1c1ncon1` (centres undefined) the value was 55.4%; for `O=S1(=O)c2ccccc2C2(CCN(Cc3ccccc3)C2)N1CC1CC1` (centres undefined), 81.3%.
For `COc1ccc(-c2nnc(SC(C)C(=O)NCC(C)C)[nH]2)c(OC)c1` (centres undefined), the INHIBITION is given as 64%.
For `CNC(=O)[C@@]12CCO[C@@H]1CCN(S(=O)(=O)c1ccccc1F)C2` the value was 52%; for `Oc1ccc([C@H]2Oc3cc(O)cc(O)c3C[C@@H]2O)cc1`, 7.5%; for `COCCN(C)C(=O)c1ccccc1-n1cc(CN(C)C)cn1`, -29.8%.

These data come from ChEMBL document CHEMBL4513216, “Probing the Open Global Health Chemical Diversity Library for Multistage-Active Starting Points for Next-Generation Antimalarials” (ACS Infect Dis, 2020).
